Reference: PubChem BioAssay
Values without a mark were called inactive. How the calls were made is not given here.

experiment: blockers of DNA damage checkpoint Chk1 activation – imaging, HeLa, hydroxyurea, phospho-Chk1 nuclear intensity, primary screen (AID 1187); conditions: hydroxyurea-induced phospho-Chk1 immunofluorescence imaging, higher = more signal; further: test concentration not given here

Compound	z-score
CN1C(=O)C2C=CC(C(O)c3ccc(Br)cc3)N(N(c3ccccc3)c3ccccc3)C2C1=O (configuration not stated)	0.0215
CC1CC/C=C\[C@H]2OC34C=CCN(C(C)C)C(=O)[C@H]3N(CCCO)C(=O)[C@@H]4C2C(=O)O1 (some centres not stated)	-0.415
CCCC[C@H]1OB(O)C[C@H]2C1=C(C)C[C@H]1C(=O)N(C)C(=O)[C@H]12	0.547
O=C(CS)NCCCCCNC(=O)[C@H]1C[C@H]2C(=O)N3CCC[C@H]3C(=O)N2[C@H]1c1cccc(OCCO)c1	-0.281
COCCOC(=O)N1C(=O)[C@@]2(c3cc(C#Cc4ccc(OC)cc4)ccc31)[C@H](C(=O)N1CCN(c3ncccn3)CC1)[C@H]1C(=O)O[C@H](c3ccccc3)[C@H](c3ccccc3)N1[C@@H]2c1ccc(OCCO)cc1	-0.0346
C=CCNC(=O)[C@H]1[C@@H]2C(=O)O[C@@H](c3ccccc3)[C@@H](c3ccccc3)N2[C@@H](c2ccc(O)cc2)[C@]12C(=O)N(C(=O)OCCOC)c1ccc(C#CC3=CCCCC3)cc12	-0.376
COCCCNC(=O)[C@@]1(C)c2ccccc2C(=O)N(Cc2ccc(OC(F)(F)F)cc2)[C@H]1c1ccc(CO)cc1	-0.339
